Compound activity: PubChem, National Center for Advancing Translational Sciences (NCATS)
KB-V1 cytotox – qHTS assay for MDR1-selective chemotherapeutics: Primary screen using the drug-selected MDR subline cells KB-V1 | KB-V1 MDR cells viability, CellTiter-Glo, 72 h | Potency, µM (top dose mostly 46.1 µM), hits mostly cytotoxic | hit rate 3.4% among 400,000; note: nearly all actives have a fitted effect of over 60% in size
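Compound-treated KB-V1 multidrug-resistant cells, 72 h, 37 degrees C; viability by CellTiter-Glo. Fitted qHTS curves give the values.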
KB-3-1 tox – qHTS assay for MDR1-selective chemotherapeutics: Primary screen using the parental adenocarcinoma cell KB-3-1; KB-3-1 viability, CellTiter-Glo ATP luminescence, 72 h; Potency, µM (highest dose often 46.1 µM), actives largely listed as cytotoxic; hit rate 1.4% among 400,000; AID 1347075, 2019; note: nearly all actives have a fitted effect of over 60% in size
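Cells are dispensed, compounds pinned in, plates held at 37 °C for 72 h, then CellTiter-Glo is added and luminescence read after 10 minutes. Cell line: parental KB-3-1 in phenol-red-free DMEM, 10% FBS.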
MCF10A rerep – A quantitative high throughput screen for small molecules that induce DNA re-replication in MCF 10a normal breast cells. MCF 10A DNA re-replication, Hoechst nuclear intensity, 48 h. Potency, µM (titrated, usually from 46.1 µM), actives largely listed as activators. hit rate 2.9% among 350,000. AID 624296, 2012; note: nearly all actives have a fitted effect of over 50% in size
HT1080-NT tox – qHTS for induction of synthetic lethality in tumor cells producing 2HG: qHTS for the HT-1080-NT fibrosarcoma cell line. Potency, µM (titrated, usually from 46.1 µM), hits mostly cytotoxic. HT-1080-NT fibrosarcoma viability, CellTiter-Glo ATP luminescence, 48 h. hit rate 1.6% among 360,000;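 note: NT is the 2HG producing partner of a matched IDH1 knockdown line; nearly all actives have a fitted effect of over 55% in size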
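Read-out is CellTiter-Glo luminescence after 10 minutes at room temperature, following 48 hours' compound treatment of HT-1080-NT cells (750 cells/well, RPMI, 5% FBS, 37 degrees C).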
HT1080 IDH1KD tx – qHTS for induction of synthetic lethality in tumor cells producing 2HG: qHTS for the HT-1080-IDH1KD cell line | HT-1080 IDH1 knockdown viability, ATP luminescence, 48 h | Potency, µM (doses to about 46.1 µM), usual class: cytotoxic | hit rate 2% among 360,000
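HT-1080-IDH1KD cells (IDH1 knocked down), 750/well in RPMI with 5% FBS, treated with compound 48 h at 37 degrees C. Viability by CellTiter-Glo luminescence, normalised to DMSO and no-cell wells; concentration-response curves classed.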
SW480 rereplic – A quantitative high throughput screen for small molecules that induce DNA re-replication in SW480 colon adenocarcinoma cells; SW480 DNA re-replication, Hoechst DNA content imaging, 48 h; Potency, µM (top dose mostly 46.1 µM), usual class: activators; hit rate 1.8% among 340,000; note: nearly all actives have a fitted effect of over 55% in size
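Compounds, transferred as 23 nL by pin tool, were incubated with cells for 48 hr; DNA content per nucleus was then quantified by Hoechst staining and fluorescence plate imaging.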
Numbers stand for hits; - = inactive; ? = inconclusive; . = not tested or not shown. Only some compounds are listed: those with a hit (about 7.9% of all), similar ones and a draw of the others. Calls come from the whole dose curve; as a rule, active = well fitted curve in the direction sought with a large enough effect; inconclusive = small, poorly fitted or top-dose-only effect, or another doubt; inactive = no such curve, though single readings can be large; an effect the other way counts as inactive or inconclusive.

SMILES	KB-V1 cytotox	KB-3-1 tox	MCF10A rerep	HT1080-NT tox	HT1080 IDH1KD tx	SW480 rereplic
CCOC(=O)c1ccccc1NC(=O)CSc1c(C)cnc2c1c(=O)n(C)c(=O)n2C	-	-	.	.	.	.
O=C1CN(C(=O)COC(=O)c2ccc(C(F)(F)F)cc2)c2ccccc2N1	-	?	-	-	-	-
CC1=NN(c2ccccc2)C(=O)/C1=C\c1ccc(Oc2ccc([N+](=O)[O-])cc2[N+](=O)[O-])cc1	-	-	?	21µM	10µM	-
CC(O)[C@H]1CC[C@H]2[C@@H]3CC[C@H]4C[C@@H](O)CC[C@]4(C)[C@H]3C(=O)C[C@]12C (stereo not given in full)	-	-	-	-	-	-
O=C(NCCCN1CCOCC1)c1ccc(Sc2ccc(F)cc2)c([N+](=O)[O-])c1	23µM	-	-	-	-	-
Cc1oc(=O)c(NC(=O)c2ccccc2)cc1C(=O)c1ccccc1	-	-	23µM	-	-	21µM
COCCNC(=O)C1(C)Cc2c(-c3ccc4c(c3)OCO4)ccnc2O1 (stereo not given)	-	?	.	?	18µM	.
Cc1cc2nc(-c3ccc[nH]c3=O)n(Cc3ccc(F)cc3)c2cc1C	-	-	-	-	-	-
CC(C)N(C(=O)CSc1nnnn1C1CCCC1)C(C)C	13µM	-	-	-	-	-
CCCCc1ccc(NC(=S)NCc2cccnc2)cc1	15µM	?	?	-	-	-
O=C(O)C1C(C(=O)O)C1(c1ccccc1)c1ccccc1 (stereo not given)	-	-	-	-	-	-
CC1CCc2nc3ccccc3c(C(=O)OCC(=O)NC3CCS(=O)(=O)C3)c2C1 (stereo not given)	-	-	-	-	?	-
COc1ccc(C)cc1NC(=O)C(C)N(c1ccc(C)cc1)S(C)(=O)=O (stereo not given)	-	-	-	-	-	-
COc1ccc(NC(=O)CSc2n[nH]c(-c3ccccn3)n2)cc1	-	?	?	-	?	?
COc1ccc(CCNCc2c(OC)ccc3ccccc23)cc1OC	-	-	?	?	?	-
COc1ccc(F)cc1S(=O)(=O)N1CCN(C(=O)c2ccco2)CC1	-	-	?	-	-	-
CSc1nnc(C)c(=O)n1COC(=O)COc1ccccc1C	-	-	-	-	-	-
COc1ccc(N(Cc2ccccc2)S(=O)(=O)c2cccc(C(=O)Nc3ccccn3)c2)cc1	3.66µM	?	?	-	-	-
CC(C)C[C@H](NC(=O)c1nc[nH]c1C(=O)N1CCN(C(=O)OC(C)(C)C)CC1)C(=O)OC(C)(C)C	-	5.8µM	?	-	-	16µM
COCCCNCCCOc1ccc(Cl)cc1C(C)(C)C	26µM	?	?	?	21µM	?
COC(=O)c1ccc(/C=N/N2CCN(Cc3ccccc3)CC2)cc1	-	-	-	-	-	-
CCc1nc2c(OCC(=O)c3ccc(Cl)cc3Cl)cccn2c1N(C=O)Cc1ccc(OC)cc1	?	-	.	-	?	.
Cn1c(=O)[nH]c(=O)c2c1nc(Br)n2Cc1cccc(Br)c1	?	?	?	6.5µM	4.6µM	?
N#CCSc1nc2ccccc2c(=O)n1CCCC(=O)NCc1ccco1	?	-	-	-	-	-
CSc1nc(-c2ccccc2)c(-c2ccccc2)[nH]1	11.6µM	?	?	-	-	?
SMILES	KB-V1 cytotox	KB-3-1 tox	MCF10A rerep	HT1080-NT tox	HT1080 IDH1KD tx	SW480 rereplic
COc1ccc(C(=O)COc2nc(C)cc(C)c2C#N)cc1	13µM	?	-	-	-	-
Cc1cccc(NC(=S)Nc2cccc(C(F)(F)F)c2)n1	?	?	-	-	-	-
COc1ccc(NS(=O)(=O)c2ccc(NC(=O)c3ccccn3)cc2)cc1	-	-	-	-	-	-
Cc1cccc(OCC(=O)Nc2ccc3c(c2)OCO3)c1C	-	-	-	-	-	-
O=C(NCCc1ccccc1)c1ccc2nccnc2c1	-	-	-	-	-	-
Cc1cc(C)cc(NC(=O)Nc2cccnc2)c1	-	-	-	-	-	-
COc1cc(OC)cc(C(=O)NCc2ccc3[nH]c(C)cc3c2)c1	-	-	0.651µM	-	-	-
CC(C)CNC(=S)Nc1ccc(Oc2ccccc2)cc1	16.4µM	20.6µM	8.2µM	-	-	-
CC(=O)NC(c1ccc(N(C)C)cc1)c1cc(Cl)c2cccnc2c1O (stereo not given)	?	3.3µM	.	?	?	.
C(=N\N1CCN(c2ccccn2)CC1)/c1ccccn1	-	-	-	?	-	-
CC(C)c1[nH]nc2c1C(C1C=CCCC1)C(C#N)=C(N)O2 (stereo not given)	-	?	?	?	?	?
Cc1ccc2[nH]c(-c3cccc(F)c3)cc(=O)c2c1	-	0.411µM	1.16µM	1.64µM	1.46µM	0.82µM
Oc1ccc(C(=S)N2CCCCC2)cc1Cl	18.4µM	-	-	-	-	-
COc1ccc(-c2sc3ccccc3c2/C=C/c2ccncc2)cc1	-	?	7.31µM	?	?	-
O=C(NC12CC3CC(CC(C3)C1)C2)c1ccc(Br)o1	-	-	?	-	-	-
CCOc1cccc(-c2cc(C(=O)Nc3ccon3)c3ccccc3n2)c1	16µM	-	-	-	-	-
CCn1c2ccccc2c2cc(NC(=O)CSc3nnc(-c4ccccc4)o3)ccc21	?	-	?	?	20.6µM	0.651µM
c1coc(CNc2c3c(nc4ccccc24)CCC3)c1	?	?	18µM	-	-	?
COc1ccc(Cc2nnc(NC(=O)c3ccccc3)s2)cc1OC	-	-	-	-	-	-
COc1ccc(C(=O)Nc2nc3ccccc3n2CCOc2ccc(Cl)cc2)cc1	-	-	.	.	.	.
O=[N+]([O-])c1ccc(O)c(C2=NNC(c3ccccc3F)C2)c1 (stereo not given)	?	?	3.66µM	20.6µM	?	-
CCN(CC)c1ccc(/C=N/NC(=O)c2ccoc2C)c(O)c1	?	12µM	?	?	5.2µM	13µM
CCCOc1ccc(OCCOCCNCc2ccccc2)cc1	8.2µM	-	?	-	-	?
CCOC(=O)c1c(NC(=O)C(=O)N/N=C/c2ccccc2OC)sc2c1CCCCC2	-	?	-	-	-	-
CC(C)Nc1nc(NC(C)C)nc(OCCOC(=O)c2ccccc2)n1	?	-	-	-	-	-
